Test [1] addresses Nuclear receptor coactivator 3 (Homo sapiens) (UniProt Q9Y6Q9). In words: NCOA3 GAL4-fusion reporter inhibition – cell-based, luminescence, quadruplicate, confirmation (AID 588792;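 active = mean inhibition over 43.08%, the solvent-only control mean plus 3 SD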;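 note: 0% = DMSO treated cells and 100% = gossypol at 36 µM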). The settings on record: HEK293 GAL4-SRC3 luciferase reporter, at 3.6 µM, hits give high values. On the technique in general: A reporter such as luciferase makes a cellular process visible.
Test [2] has as its system transactivating tegument protein VP16 (Human herpesvirus 1), Gal4-VP16 luciferase reporter. In words: repression of VP16-driven luciferase reporter – cell-based, luminescence, high throughput, counter-screen for SRC3 inhibitor project (AID 588794). The note with it: mammalian cells, at 3.6 µM, hits give high values.
Test [3] can be described thus: StAR promoter reporter inhibitors, counter-screen for LRH-1 inverse agonist project, cell-based, luminescence, high throughput (AID 651611; in the data active = inhibition above about 28%). The settings on record: StAR promoter luciferase reporter counterscreen, at 3.6 µM, hits give high values.
The target of test [4] is Nuclear receptor subfamily 5 group A member 2 (Homo sapiens) (UniProt O00482). In words: NR5A2 activity suppression in reporter cells – cell-based, luminescence, confirmation (AID 651613; in the data active = inhibition above about 42%;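 note: HEK293T cells co-transfected with LRH-1 and StAR promoter luciferase reporter; 0% = vehicle wells and 100% = parental cells lacking receptor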). The note with it: cell-based LRH-1 luciferase reporter, inverse agonism; at 3.6 µM; hits give high values.
Sequence of Nuclear receptor subfamily 5 group A member 2 (Homo sapiens) (O00482 whole entry, looked up): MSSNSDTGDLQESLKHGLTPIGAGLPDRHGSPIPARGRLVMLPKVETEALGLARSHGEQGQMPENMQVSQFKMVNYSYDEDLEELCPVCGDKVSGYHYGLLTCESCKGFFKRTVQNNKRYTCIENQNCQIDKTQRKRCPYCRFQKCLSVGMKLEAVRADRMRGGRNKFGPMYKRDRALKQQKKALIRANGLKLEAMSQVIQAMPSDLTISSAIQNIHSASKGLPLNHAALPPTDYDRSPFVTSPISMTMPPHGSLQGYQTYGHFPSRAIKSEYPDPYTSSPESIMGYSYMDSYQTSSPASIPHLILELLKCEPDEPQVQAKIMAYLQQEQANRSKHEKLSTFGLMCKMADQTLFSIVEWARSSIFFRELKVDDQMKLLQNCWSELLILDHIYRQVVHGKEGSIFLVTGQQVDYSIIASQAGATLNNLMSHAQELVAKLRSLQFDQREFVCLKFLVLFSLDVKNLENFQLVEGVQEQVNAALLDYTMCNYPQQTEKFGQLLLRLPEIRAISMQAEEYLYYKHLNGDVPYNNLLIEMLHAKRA
Test [5] addresses Steroidogenic factor 1 (Homo sapiens) (UniProt Q13285). The test is described as follows: inverse agonism at SF1 nuclear receptor – cell-based, luminescence, high throughput, counter-screen for LRH-1 inverse agonist project (AID 651614; in the data active = inhibition above about 44%;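 note: cells cotransfected with StAR promoter reporter and SF1 expression vector; 0% = vehicle on cells with receptor and 100% = vehicle on cells lacking receptor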). The note with it: cell-based SF1 luciferase reporter, at 3.6 µM, hits give high values.
Test [6] can be described thus: compounds suppressing VP16-driven luciferase signal – cell-based, luminescence, high throughput, counter-screen for LRH-1 inverse agonist project (AID 651615; in the data active = inhibition above about 33%). The note with it: Gal4-VP16 luciferase reporter cells, at 3.6 µM, hits give high values. A general note: A counterscreen serves to expose hits that act by an unwanted route or on another target.
The subject of test [7] is transactivating tegument protein VP16 (Human herpesvirus 1). In words: compounds suppressing VP16-driven luciferase signal – cell-based, luminescence, single concentration, counter-screen for SRC2 inhibitor project (AID 652007; in the data active = inhibition above about 36%). The settings on record: cell-based VP16 transactivation luciferase reporter, at 8.9 µM, hits give high values.
The target in test [8] is Nuclear receptor coactivator 2 (Homo sapiens) (UniProt Q15596). The test is described as follows: inhibition of GAL4-SRC2 driven luciferase expression – cell-based, luminescence, HEK293, triplicate, confirmation (AID 652008;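 active = mean inhibition above 46.5%, the solvent-only control mean plus 3 SD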;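 note: 0% = DMSO-treated cells and 100% = Gossypol at 36 µM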). The settings on record: HEK293 GAL4-SRC2 luciferase reporter, at 8.9 µM, hits give high values.
Sequence of Nuclear receptor coactivator 2 (Homo sapiens) (Q15596 whole entry, looked up, the tested form may be a part): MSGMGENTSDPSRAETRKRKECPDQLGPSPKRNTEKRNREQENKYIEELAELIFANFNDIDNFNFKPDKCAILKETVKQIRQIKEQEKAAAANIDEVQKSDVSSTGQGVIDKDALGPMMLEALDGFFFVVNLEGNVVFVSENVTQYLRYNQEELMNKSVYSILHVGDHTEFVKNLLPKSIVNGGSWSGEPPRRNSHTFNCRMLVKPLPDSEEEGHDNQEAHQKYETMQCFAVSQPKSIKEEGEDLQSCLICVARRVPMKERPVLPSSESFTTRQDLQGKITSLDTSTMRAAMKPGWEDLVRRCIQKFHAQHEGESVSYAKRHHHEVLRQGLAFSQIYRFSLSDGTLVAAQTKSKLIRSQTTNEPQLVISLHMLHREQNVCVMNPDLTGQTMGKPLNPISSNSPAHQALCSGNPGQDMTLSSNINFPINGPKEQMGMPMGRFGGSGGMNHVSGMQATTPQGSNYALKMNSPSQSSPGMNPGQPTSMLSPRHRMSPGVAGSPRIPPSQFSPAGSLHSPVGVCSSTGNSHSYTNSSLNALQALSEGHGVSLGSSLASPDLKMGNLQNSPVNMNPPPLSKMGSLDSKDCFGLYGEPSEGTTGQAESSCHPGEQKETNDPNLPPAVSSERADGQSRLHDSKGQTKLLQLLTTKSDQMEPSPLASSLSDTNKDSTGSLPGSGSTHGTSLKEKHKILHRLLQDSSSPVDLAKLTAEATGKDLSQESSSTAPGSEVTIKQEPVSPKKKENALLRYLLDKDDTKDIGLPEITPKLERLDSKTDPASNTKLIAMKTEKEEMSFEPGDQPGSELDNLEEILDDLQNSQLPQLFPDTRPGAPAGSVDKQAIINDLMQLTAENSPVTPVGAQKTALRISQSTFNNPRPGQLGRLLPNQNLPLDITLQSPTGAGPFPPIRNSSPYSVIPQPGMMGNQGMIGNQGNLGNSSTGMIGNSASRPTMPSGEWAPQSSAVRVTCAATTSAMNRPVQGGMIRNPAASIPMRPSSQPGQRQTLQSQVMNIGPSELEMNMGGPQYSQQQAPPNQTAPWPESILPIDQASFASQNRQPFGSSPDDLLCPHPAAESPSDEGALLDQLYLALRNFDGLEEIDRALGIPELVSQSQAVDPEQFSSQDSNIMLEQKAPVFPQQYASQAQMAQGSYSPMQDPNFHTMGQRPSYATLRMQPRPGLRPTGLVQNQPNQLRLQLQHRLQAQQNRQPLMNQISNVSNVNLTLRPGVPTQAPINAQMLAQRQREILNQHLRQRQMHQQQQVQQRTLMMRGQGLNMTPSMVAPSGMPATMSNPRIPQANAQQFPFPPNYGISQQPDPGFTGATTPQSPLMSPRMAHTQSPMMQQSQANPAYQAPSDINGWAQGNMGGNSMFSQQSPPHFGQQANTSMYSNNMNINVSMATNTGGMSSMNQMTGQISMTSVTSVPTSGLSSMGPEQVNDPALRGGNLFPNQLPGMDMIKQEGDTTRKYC
Test [9] in a line: VP16-driven transactivation reporter suppression – cell-based, luminescence, HEK293, counter-screen for COUP-TFII antagonist project (AID 687007; in the data active = inhibition above about 13%). The note with it: HEK293 Gal4-VP16 luciferase reporter, at 8.5 µM, hits give high values.
For test [10], the target named is COUP transcription factor 2 (Homo sapiens) (UniProt P24468). In words: retest of COUP-TFII reporter suppressors – cell-based, luciferase reporter, HEK293, triplicate, confirmation (AID 687008;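 active = mean inhibition over three repeats above a set limit taken from the earlier primary screen, cut at about 38% in these data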;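 note: 100% = cells given the luciferase reporter alone without the COUP-TF2 vector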). The settings on record: HEK293 NGFI-A luciferase reporter, luminescence; at 8.5 µM; hits give high values.
Sequence of COUP transcription factor 2 (Homo sapiens) (P24468 whole entry, looked up): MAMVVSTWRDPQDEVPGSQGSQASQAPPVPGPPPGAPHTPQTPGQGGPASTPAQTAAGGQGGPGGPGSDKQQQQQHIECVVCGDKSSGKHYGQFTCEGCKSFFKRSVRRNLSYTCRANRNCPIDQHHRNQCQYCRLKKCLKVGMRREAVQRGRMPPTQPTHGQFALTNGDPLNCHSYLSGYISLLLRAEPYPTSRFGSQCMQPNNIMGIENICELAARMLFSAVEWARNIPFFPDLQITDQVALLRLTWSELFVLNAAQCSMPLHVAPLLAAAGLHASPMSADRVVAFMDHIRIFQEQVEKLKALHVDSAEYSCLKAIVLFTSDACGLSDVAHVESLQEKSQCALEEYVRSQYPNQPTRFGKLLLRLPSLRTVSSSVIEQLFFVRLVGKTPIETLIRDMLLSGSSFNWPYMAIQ

SMILES strings stand for the structures. A number with no mark means an inactive call. The list shows a part of the results. Activity calls are given as the source filed them. Cut-off read from the data, not from the text of the source, unless noted: active = inhibition above about 30%; inactive = the rest.

Sequence of Nuclear receptor coactivator 3 (Homo sapiens) (Q9Y6Q9 whole entry, looked up, the tested form may be a part): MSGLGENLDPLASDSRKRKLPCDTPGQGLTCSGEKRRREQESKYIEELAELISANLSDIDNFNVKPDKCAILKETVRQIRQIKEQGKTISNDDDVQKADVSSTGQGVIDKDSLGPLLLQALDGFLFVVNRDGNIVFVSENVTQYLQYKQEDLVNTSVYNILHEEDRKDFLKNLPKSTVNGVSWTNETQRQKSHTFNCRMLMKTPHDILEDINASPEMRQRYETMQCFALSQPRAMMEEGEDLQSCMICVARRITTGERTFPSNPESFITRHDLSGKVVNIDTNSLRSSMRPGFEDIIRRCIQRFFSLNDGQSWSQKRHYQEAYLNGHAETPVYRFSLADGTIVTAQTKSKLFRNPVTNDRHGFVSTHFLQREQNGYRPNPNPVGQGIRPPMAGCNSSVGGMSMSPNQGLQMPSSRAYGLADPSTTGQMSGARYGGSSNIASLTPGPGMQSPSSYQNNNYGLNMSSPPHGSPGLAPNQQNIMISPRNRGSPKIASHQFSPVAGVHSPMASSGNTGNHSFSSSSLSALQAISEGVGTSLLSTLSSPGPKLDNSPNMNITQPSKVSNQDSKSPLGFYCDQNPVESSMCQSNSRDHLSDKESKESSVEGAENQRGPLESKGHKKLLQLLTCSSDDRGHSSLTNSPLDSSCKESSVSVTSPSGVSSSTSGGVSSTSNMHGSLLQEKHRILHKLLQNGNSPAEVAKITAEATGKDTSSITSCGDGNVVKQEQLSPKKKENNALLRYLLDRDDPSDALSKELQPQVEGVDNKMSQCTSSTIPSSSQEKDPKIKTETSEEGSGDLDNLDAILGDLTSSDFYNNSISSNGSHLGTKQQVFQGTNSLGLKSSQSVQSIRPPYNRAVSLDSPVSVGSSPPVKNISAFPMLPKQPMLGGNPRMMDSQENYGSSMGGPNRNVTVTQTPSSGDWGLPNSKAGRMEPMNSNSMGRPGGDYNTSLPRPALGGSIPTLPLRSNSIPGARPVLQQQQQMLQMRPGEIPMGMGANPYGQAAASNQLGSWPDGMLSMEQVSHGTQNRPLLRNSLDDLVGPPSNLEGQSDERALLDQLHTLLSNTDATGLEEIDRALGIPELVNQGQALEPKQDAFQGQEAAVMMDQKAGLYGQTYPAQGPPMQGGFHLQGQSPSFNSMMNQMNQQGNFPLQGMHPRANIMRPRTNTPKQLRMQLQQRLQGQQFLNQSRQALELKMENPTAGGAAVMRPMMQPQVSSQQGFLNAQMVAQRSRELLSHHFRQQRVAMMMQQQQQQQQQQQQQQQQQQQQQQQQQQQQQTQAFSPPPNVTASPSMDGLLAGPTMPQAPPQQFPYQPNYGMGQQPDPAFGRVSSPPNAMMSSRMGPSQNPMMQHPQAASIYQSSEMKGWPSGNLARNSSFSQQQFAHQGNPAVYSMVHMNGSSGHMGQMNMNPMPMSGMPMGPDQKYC
Sequence of Steroidogenic factor 1 (Homo sapiens) (Q13285 whole entry, looked up, the tested form may be a part): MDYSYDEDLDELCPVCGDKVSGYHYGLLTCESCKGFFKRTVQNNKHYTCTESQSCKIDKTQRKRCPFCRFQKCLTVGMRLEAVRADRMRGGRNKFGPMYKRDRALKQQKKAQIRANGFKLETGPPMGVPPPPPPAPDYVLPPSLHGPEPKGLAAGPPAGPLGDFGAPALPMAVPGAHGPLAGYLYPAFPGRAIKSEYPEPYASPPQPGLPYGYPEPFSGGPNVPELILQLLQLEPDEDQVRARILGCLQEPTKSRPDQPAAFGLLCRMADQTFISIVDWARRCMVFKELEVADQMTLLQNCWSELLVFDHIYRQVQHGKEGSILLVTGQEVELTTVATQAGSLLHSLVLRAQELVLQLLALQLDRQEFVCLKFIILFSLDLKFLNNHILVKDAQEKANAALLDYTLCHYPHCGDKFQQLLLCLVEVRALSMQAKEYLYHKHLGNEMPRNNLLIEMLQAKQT

In general, inhibition refers to the drop in the measured response relative to a control, in per cent. Take `Clc1cccc(CNc2ccn3nc(-c4ccc(OCc5ccccc5)cc4)cc3n2)c1`: the inhibition in [1] was -4.23%; in [2], 35.7% (active); in test [3], 23.4%; in test [4] it was 40.9%; in test [5], 51% (active); in test [6] it was 56.4% (active).
With `C=C1C(=O)[C@]23C[C@H]1CCC2[C@@]1(C)C(C[C@@H]3O)[C@](C)(C(=O)OC)CC[C@@H]1OC(C)=O` (some centres not stated), the inhibition is 62.7% (active) in [1]; 44.9% (active) in test [2]; 61.7% (active) in test [3]; 70.7% (active) in test [4]; 80.6% (active) in test [5]; 76.2% (active) in test [6]. For the same molecule, the inhibition in test [7] was 83.2% (active); in test [8] it was 99% (active).
Turning to `CCN(CC)c1ccc(/C=N/NC(=O)c2cccc(S(=O)(=O)N3CCOCC3)c2)c(O)c1`, the inhibition in test [1] is 60% (active); in test [2], 61.7% (active); in [3], 79.2% (active); in [4], 96.4% (active); in [5] it was 82.6% (active); in [6], 64.8% (active).
With `CCOC(=O)c1c2c(n(-c3ccc(OC)cc3)c1C)C(=O)C(=O)c1ccccc1-2`, the inhibition in [1] is 45.9% (active); in [2], 33.8% (active); in [3] it was 63% (active); in test [4] it was 66.5% (active); in test [5], 63.8% (active); in test [6], 50.3% (active).
On to `Cc1cc(C)c(S(=O)(=O)/N=C2\C=C(Nc3ccc(C(=O)O)cc3)C(=O)c3ccccc32)c(C)c1`, for which the inhibition in test [1] is 12.8%; in test [2] it was 11.8%; in [3] it was 40.8% (active); in test [4], 61.8% (active); in [5] it was 61% (active); in [6], 43.8% (active). Also, the inhibition was 6.44% in test [7] and 1.79% in test [8].
Take `COc1ccc(OC)c(NC(=O)c2nnn(Cc3ccccc3C)c2N)c1`: the inhibition in test [1] was 4.83%; in [2], 29.9% (active); in test [3], 20.2%; in test [4], 44.5% (active); in [5], 52.9% (active); in test [6] it was 57.3% (active).
For the molecule `COc1cc(/C=C/C(=O)c2ccc(C)cc2)ccc1OCC#N`, the inhibition in test [1] is 31.2%; in [2], 41.2% (active); in [3], 23.6%; in [4] it was 29.3%; in [5], 36.5%; in test [6], 44.4% (active). The inhibition in test [7] is 28%; in test [8] it was 29.4%.
For the molecule `COc1ccc(-n2c(-c3ccc(Cl)cc3)c[n+]3c2CCc2ccccc2-3)cc1`, the inhibition was 16.3% in test [1]; 45.2% (active) in [2]; 30.1% (active) in test [3]; 79.2% (active) in [4]; 69.1% (active) in test [5]; 70.5% (active) in test [6].
Take `CC(=O)c1c(C)[nH]c(C(=O)OCC(=O)Nc2ccc(Cl)cc2[N+](=O)[O-])c1C`: the inhibition was 9.25% in test [1]; 38% (active) in test [2]; 22% in test [3]; 59.6% (active) in test [4]; 62.2% (active) in [5]; 54.5% (active) in [6].
On to `CC[n+]1cc(C)ccc1/C=C/c1ccc(N(C)C)cc1`, for which the inhibition in test [9] was -0.96%; in test [10], 62.6% (active).
Take `O=C(Nc1ccc(OCC(=O)N2CCOCC2)cc1)c1cncc(Br)c1`: the inhibition was 29.6% in [1], 23% in test [2], 3.8% in test [7] and 26.1% in [8].
Consider `Cc1ccccc1Nc1nc(N)nc(CCl)n1`, for which the inhibition is 22.9% in test [1], 0.42% in test [2], -11.3% in test [7] and 52.5% (active) in [8].
Taken in the same sequence, the figures for `O=C(OCc1ccccc1)c1ccc(NCc2cc(O)ccc2O)cc1` were 70.6% (active), 25.9%, 94.5% (active) and 90% (active).
The like results for `Cc1cc(C)cc(OCC(=O)NCC2CCCO2)c1` (configuration not stated) were, in that order, 18.4%, -9.18%, -1.96% and 28.9%.
The like results for `Cc1cccc(C)c1NS(=O)(=O)c1ccc(-c2cnc(C3CC3)o2)cc1` were, in that order, 43.2% (active), 15.3%, 2.97% and 17.2%.
In the case of `Cn1c(/C=C/c2ccc(Br)cc2)c([N+](=O)[O-])c(=O)n(C)c1=O`, the inhibition in test [1] is 45.2% (active); in test [2], 47.8% (active); in test [7], 15.8%; in test [8], 40.7%.
The like results for `Cc1ccc(C(=O)NNC(=O)CCCN2C(=O)/C(=C/c3ccccc3Cl)SC2=S)cc1` were, in that order, 20.4%, 21.8%, 53.4% (active) and 60.2% (active).
Taken in the same sequence, the figures for `Cc1cc2nccc(-c3ccncc3)n2n1` were 38.2%, 22.4%, 3.85% and 33.4%.
In the case of `CC(=O)CSc1ccc(-c2nc3cc(C)c(C)cc3[nH]2)cn1`, the inhibition in test [1] is 22.4%; in [2] it was 3.79%; in test [7] it was 10.4%; in test [8], 78.8% (active).
The like results for `CCCCN(CC)Cc1ccc(CNC(=S)Nc2ccc(C)cc2Cl)o1` were, in that order, 14.2%, -5.53%, 12.7% and 30.4%.
Take `O=C(Cc1ccc(Cl)cc1)c1c[nH]c(C(=O)NCc2cccnc2)c1`: the inhibition in [1] is 95.9% (active); in test [2] it was 56% (active); in [7], 93.5% (active); in [8], 95.2% (active).
Take `O=S(=O)(c1ccc(F)cc1)c1snnc1-c1ccccc1`: the inhibition is 29% in [1], 8.39% in [2], 27.8% in test [7] and 28.7% in [8].
Taken in the same sequence, the figures for `COc1ccc(NC(=O)/C(Cl)=C(/Cl)S(=O)(=O)Cc2ccccc2)cn1` were -15.3%, 8.74%, 80.4% (active) and 72.4% (active).
The like results for `CCOc1cc(/C=C/C(=O)c2ccc(C)cc2)ccc1OCC(=O)N(C)C` were, in that order, 24.8%, 25.1%, 16.4% and 31.6%.
Taken in the same sequence, the figures for `COc1ccc(N(C(=O)CCl)C(C(=O)NCCc2ccccc2)c2cccs2)cc1Cl` (configuration not stated) were 46.4% (active), 41.7% (active), 29.9% and 64.9% (active).

Source of the values: PubChem BioAssay.
